Screening results from PubChem.
Vaccinia Venus – inhibitors of vaccinia virus (Venus reporter) | Vaccinia virus Venus reporter expression, fluorescence | Potency, µM (series often up to 36.5 µM), usual class: inhibitors | actives 0.46% (n = 330,000) | AID 720580; calls by dose curve; tested in A549 cells; also: nearly all actives have a fitted effect of over 30% in size
FMDV inh – foot and mouth disease virus antiviral activity; FMDV antiviral cell-based qHTS; Potency, µM (top dose mostly 57.9 µM), usual class: inhibitors; actives 1.2% (n = 410,000); AID 1159524; calls by dose curve; tested in HEK293T cells; also: read-out not given here; nearly all actives have a fitted effect of over 45% in size
LASV entry inh – Lassa virus entry inhibition; Lassa virus pseudotype entry inhibition, cell reporter; Potency, µM (series often up to 37.9 µM), actives largely listed as inhibitors; actives 1.2% (n = 300,000); calls by dose curve; tested in HEK293 cells; also: nearly all actives have a fitted effect of over 50% in size
Marburg entry inh – inhibitors of Marburg virus binding or cell entry. Marburg virus pseudotyped entry inhibition, cell reporter. Potency, µM (doses to about 37.8 µM), hits mostly inhibitors. actives 1.8% (n = 300,000); calls by dose curve; tested in HEK293 cells
VACV mCherry inh – inhibitors of vaccinia virus infection (mCherry reporter signal). Vaccinia virus mCherry reporter infection, fluorescence. Potency, µM (top dose mostly 36.5 µM), actives largely listed as inhibitors. actives 0.63% (n = 310,000); calls by dose curve; tested in A549 cells; also: nearly all actives have a fitted effect of over 35% in size
HCMV inh – blocks human cytomegalovirus replication. HFF cells, HCMV-luciferase reporter, 72 h; active compounds read low. activity change, negative = inhibition, % at 57.5 µM. actives 4.5% (n = 410,000); in the data active = activity change below about -60%; inconclusive = no clear call, values can overlap the other calls; inactive = above about -39%
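Two-dose cell screen: HFF monolayers treated with compounds and infected with luciferase-expressing HCMV at 1 PFU/cell, 72 h at 37C, then lysed for luciferase measurement.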
Numbers stand for hits; - = inactive; ? = inconclusive; . = no result given; ! = repeats disagree; [ ] = dose if it differs, or a comment. In the library only some 6.5% were active in any assay of this set; here they are far more common.

SMILES	Vaccinia Venus	FMDV inh	LASV entry inh	Marburg entry inh	VACV mCherry inh	HCMV inh
CC1(C)O[C@H]2CC(=O)OC[C@]23[C@H]2CC[C@@]4(C)[C@H](c5ccoc5)OC(=O)[C@H]5O[C@]54[C@]2(C)C(=O)C[C@@H]13	-	-	.	.	-	.
O=C(Nc1ccc(N2CCCC2)c(Cl)c1)c1ccc([N+](=O)[O-])o1	14µM	-	?	8.9µM	16µM	-89
O=C1CN=C(c2ccc(Br)cc2)c2c(sc3c2CCCC3)N1CCN1CCCCC1	.	?	.	.	.	-97
NC(=S)N=Nc1c(O)n(CCCl)c2ccc(Cl)cc12	?	?	?	?	2.24µM	-
COc1ccc(C2=NN(S(=O)(=O)c3ccccc3)C(c3ccccc3)C2)cc1 (stereo not given)	.	-	.	.	.	-
CN(C)CCN(CC1CCCN(Cc2ccccc2F)C1)C(=O)c1ccc(Cl)cc1 (stereo not given)	-	-	?	8.9µM	?	-
CCCCCC(=O)Nc1ccc(-c2csc(C)n2)cc1	-	-	-	-	-	-
CN(C)c1ccc(CNC(=O)C2COc3ccccc3C2)cc1 (stereo not given)	-	-	-	.	-	-
COc1ccc(CNc2ncnc3c2[nH]c2ccccc23)cc1	-[7.34 µM]	?	?	?	-[7.34 µM]	-71.8
O=C(O)c1ccccc1C(=O)Nc1ccc(Oc2cccc3ccccc23)cc1	-	?	?	?	?	-63.6
CCC(=O)N1CCc2cc(Br)cc(S(=O)(=O)NCCCN(C)Cc3ccccc3)c21	-	-	-	?	-	-67
c1ccc(CCNc2ncnc3ccccc23)cc1	.	-	.	.	.	-89
O=C(c1cc(-c2ccco2)on1)N1CCN(C(c2ccccc2)c2ccccc2)CC1	.	?	-	?	.	-104
COc1ccccc1N1CCN(C(=O)CCCN2C(=O)c3cccc4cccc(c34)C2=O)CC1	-	?	-	?	11µM	-
CCCOc1ccc(C(F)(F)F)cc1NC(=O)c1cc(C)on1	.	-	.	.	.	-
Cc1ccccc1CN1CCc2nnc(C(C)NC(=O)C3CCN(C)CC3)n2CC1 (stereo not given)	-	-	.	.	-	.
C/C(=N/NC(=O)c1cccs1)c1ccc(NC(=O)COc2ccc(Cl)cc2)cc1	-	-	10µM	?	-	-
CCOC(=O)c1c(C)[nH]c(C)c1S(=O)(=O)N1CCCC(C(=O)Nc2cccc(CC)c2)C1 (stereo not given)	-	-	-	.	-	-
Cc1csc2nc(COc3ccc(NC(=O)COc4ccc(F)cc4)cc3)cc(=O)n12	-	-	-	-	-	-
COc1ccc(N2CCN(C(=O)COC(=O)CNC(=O)c3ccc(Cl)cc3Cl)CC2)cc1	-	-	-	-	-	-
CCOc1ccc(N(CC(=O)NC2CCCCC2)C(=O)CSc2nnc(COc3ccccc3)o2)cc1	-	-	-	-	-	-
Cc1ccc(N(C)C)cc1	.	.	.	.	.	-
CC(=O)c1sc(NCc2ccc(C)cc2)nc1C	-	-	?	10µM	-	-
c1nnnn1C12CC3CC(CC(C3)C1)C2	-	-	-	-	.	-64
CN1OC(C)(CC(=O)NCc2ccccc2)N=C1c1ccccc1F (stereo not given)	.	.	.	.	.	-
SMILES	Vaccinia Venus	FMDV inh	LASV entry inh	Marburg entry inh	VACV mCherry inh	HCMV inh
S=c1[nH]nc(COc2ccccc2)n1/N=C/c1cccnc1	-	-	?	-	-	-
CCOC(=O)c1cccc(NC(=O)c2cnc3sc(N4CCOCC4)nn3c2=O)c1	-	?	-	.	-	-
COC(=O)c1c(N)nc(C)n1-c1ccc(OC)cc1	-	-	-	-	-[1.46 µM]	-
COc1ccc(Nc2cc3c(cn2)cc(-c2cccc(C(F)(F)F)c2)n3C)cc1	.	.	.	.	.	-
COc1ccc(-c2coc3cc4oc(=O)cc(C)c4cc23)cc1F	.	-	?	?	.	-62.8
Cc1ccc(C(C)(C)C)cc1S(=O)(=O)N1CC(=O)Nc2ccccc21	-	-	?	10µM	-	-
CC1(C)Cc2cccc(OCC(=O)Nc3ccccc3F)c2O1	.	-	.	.	.	-
CC(C)C(NC(=O)C(C(C)C)N(C)C)C(=O)N(C)C(C(=O)N1CCCC1C(=O)N1CCCC1C(=O)NCc1ccccc1)C(C)C (stereo not given)	?	-	?	?	?	-86
C#CC(=O)N(c1ccc(OC)c(OC)c1)C(C(=O)NC1CCCC1)c1cccs1 (stereo not given)	?	?	7.9µM	3.5µM	?	-99
COc1ccc(CNC(=O)Cn2ncc3c4ccccc4n(Cc4cccc(Cl)c4)c3c2=O)cc1	-	-	-	-	-	-
CC(=O)Nc1ccc(S(=O)(=O)NC(CC(=O)NCCCN2CCOCC2)C(C)C)cc1 (stereo not given)	-	-	-	-	.	-
CC(=O)N1CCN(c2ccc(NC(=O)COc3ccc(Cl)cc3Cl)cc2)CC1	.	?	-	-	.	-64.3
Cc1nc2sc(C(N)=O)c(N)c2c(-c2ccc(Br)cc2)c1C(=O)Nc1ccc(Cl)cc1	-	?	?	?	-	-77.9
Cc1nn(CC(=O)N2c3ccccc3NC(=O)C2(C)C)c(C)c1[N+](=O)[O-]	-	-	.	.	-	-82
COc1ccccc1C(=O)Nc1ccc2nc(SCC(=O)N(C)c3ccccc3)sc2c1	?	?	?	?	-	-65.2
Cc1ccc(-n2ncc(C(=O)Nc3cc(Cl)cc(Cl)c3)c2C2CCNCC2)cc1C	.	?	.	.	.	-98.7
COc1ccc(Oc2nc3c(c(=O)n(C)c(=O)n3C)n2Cc2ccc(Cl)cc2Cl)cc1	-	-	-	.	-	-
O=C(CCn1cnc2onc(-c3ccc(F)cc3)c2c1=O)Nc1cccc(C(F)(F)F)c1	-	-	-	.	-	-85.8
CN(c1ccccc1)S(=O)(=O)c1cccc(C(=O)Nc2ccc(N3CCOCC3)cc2)c1	-	?	-	?	-	-
O=C(CSc1nnc(-c2ccccn2)o1)Nc1ccccc1	-	-	-	?	-	-
Cc1oc(-c2ccc(C(=O)NCc3ccccc3F)cc2)nc1COc1ccccc1	-	-	?	.	-	-
O=c1c2[nH]c3ccccc3c2ncn1CCC1=CCCCC1	-	-	-	?	-	-
COc1ccc(-n2c(CN3CCN(c4ccc(F)cc4)CC3)nc3ccc([N+](=O)[O-])cc3c2=O)c(OC)c1	-	-	?	-	-	-92
Cc1[nH]n(-c2ccccc2)c(=O)c1C(C[N+](=O)[O-])c1ccccc1Cl (stereo not given)	-	-	-	-	-	-
